D2 ag-1 – Beta-Arrestin HTS for Positive Allosteric Modulators of the Human D2 Dopamine Receptor: Agonists | D(2) dopamine receptor (Homo sapiens), P14416 | DiscoveRx PathHunter D2 beta-arrestin, luminescence, 90 min; 100% = 57 uM dopamine signal | activation, % (concentration not given with the values) | actives 0.084% (n = 360,000) | AID 624465, 2012; in the data active = activation above about 40%; inconclusive = between about 15% and that limit
Target sequence (P14416 whole entry, looked up): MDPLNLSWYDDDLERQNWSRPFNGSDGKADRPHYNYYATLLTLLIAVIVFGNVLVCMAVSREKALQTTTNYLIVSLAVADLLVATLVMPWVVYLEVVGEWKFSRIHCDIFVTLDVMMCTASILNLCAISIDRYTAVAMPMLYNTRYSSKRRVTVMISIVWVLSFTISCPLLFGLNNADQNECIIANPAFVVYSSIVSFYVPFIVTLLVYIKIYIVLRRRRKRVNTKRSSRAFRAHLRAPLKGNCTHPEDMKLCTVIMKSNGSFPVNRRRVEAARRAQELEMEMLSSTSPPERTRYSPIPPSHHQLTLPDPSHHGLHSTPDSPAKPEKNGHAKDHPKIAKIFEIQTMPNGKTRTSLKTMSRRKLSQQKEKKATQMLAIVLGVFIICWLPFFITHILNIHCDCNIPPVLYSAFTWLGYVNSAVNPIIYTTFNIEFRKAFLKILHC
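Agonist mode: compounds alone added to overnight-plated D2 PathHunter cells for 90 min at 37 C, with 57 uM final dopamine (EC100) defining full response. Beta-arrestin recruitment detected by chemiluminescent reagent, read after 1 h at ambient temperature.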
D2 antag – HTS Assay for Allosteric Antagonists of the Human D2 Dopamine Receptor: Primary Screen for Antagonists; HEK293 TREx D2 cells, calcium flux, dopamine EC80; inhibition, % at 10 µM; AID 485344, 2010; D(2) dopamine receptor (Homo sapiens), P14416; actives 2% (n = 340,000); in the data active = inhibition above about 30%; inactive = below that, where a call was filed; note: 0% is about no effect
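Read-out: kinetic calcium fluorescence (1 cycle/s) in inducible HEK293 T-REx D2 cells after an EC80 dopamine addition that followed 180 s compound preincubation. Loss of the dopamine response indicates antagonism.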
D2 PAM-1 – HTS Assay for Positive Allosteric Modulators of the Human D2 Dopamine Receptor: Primary Screen for Potentiators; D(2) dopamine receptor (Homo sapiens), P14416; HEK293 T-REx D2, calcium flux, EC20 dopamine potentiation; potentiation, % at 10 µM; actives 0.34% (n = 340,000);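 active = potentiation over 3 SD above the plate norm, cut at about 30% in these data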; note: 0% is about no effect
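Potentiation of an EC20 dopamine calcium response measured kinetically over 180 s, after a preceding 180 s compound-only read flagging agonists. Cells: inducible Hek293 Trex D2 line, 4000/well, cultured overnight at 30 C before dye loading.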
D2 ag-2 – HTS Assay for Allosteric Agonists of the Human D2 Dopamine Receptor: Primary Screen for Agonists; D(2) dopamine receptor (Homo sapiens), P14416; HEK293 T-REx D2 cells, calcium flux agonist mode; activation, % at 2 µM; actives 0.53% (n = 340,000); AID 485358, 2010;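 active = activation over 3 SD above normal in the single-dose calcium agonist read, cut at about 30% in these data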; note: 0% is about no effect
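Agonism scored from kinetic calcium signal (1 read/sec, 180 s) following compound pin transfer, after a 10 s baseline. Cells: HEK293 Trex line expressing inducible D2 receptor coupled to calcium, dye-loaded after overnight culture at 30 C.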
D2 PAM-2 – Beta-Arrestin HTS for Positive Allosteric Modulators of the Human D2 Dopamine Receptor: Potentiators; D(2) dopamine receptor (Homo sapiens), P14416; DiscoveRx D2 beta-arrestin cells, luminescence, 90 min; 100% = 57 uM dopamine signal; potentiation, % (no concentration beside the values); actives 0.23% (n = 360,000); AID 624464, 2012; in the data active = potentiation above about 50%; inconclusive = mostly about 30% to 49%
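PathHunter beta-arrestin assay in DiscoveRx D2 cells. Compounds were added with an EC20 of dopamine (50 nM final) for 90 min at 37 deg C. Luminescence was read 1 h after detection reagent, with 57 uM dopamine as the EC100 control.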
* marks the source's active call; other numbers are inactive results; ? = inconclusive; . = no result given. Rows were chosen to be rich in hits. Some 2.4% of all compounds tested hit in one or more screens of this group.

SMILES | D2 ag-1 | D2 antag | D2 PAM-1 | D2 ag-2 | D2 PAM-2
Cn1c(-c2ccc(CN3CCCCC3)o2)nc2ccccc21 | -5 | 34* | -21 | 0 | -42
COc1cccc(C(=O)NCCCNC(=O)c2cccnc2)c1 | -4 | 39* | -25 | -1 | -1
O=C(c1ccc2nc(N3CCCCC3)sc2c1)N1CCN(Cc2ccc3c(c2)OCO3)CC1 | -5 | 8 | -8 | 49* | -1
COc1ccccc1-c1noc(CSc2nc3ccc(C)cc3[nH]2)n1 | . | . | 12 | -1 | .
COc1ccccc1NC(=O)CN(C)S(=O)(=O)c1ccc2c(c1)c(=O)n(C)c(=O)n2C | . | . | 5 | -1 | .
Cc1c(N2C(=O)c3ccc4c5c(ccc(c35)C2=O)CC4)c(=O)n(-c2ccccc2)n1C | 6 | -6 | 4 | 0 | 61*
COc1ccc(N2CCN(Cc3nc4c(c(=O)[nH]c(=O)n4C)n3Cc3ccccc3C)CC2)cc1 | . | . | . | 0 | .
COc1ccc(C/C(C)=N/NC(=S)Nc2ccc(C(C)C)cc2)cc1 | 2 | 36* | -1 | 0 | -14
COC(=O)c1cccc(Nc2c(-c3ccc(O)c(OC)c3)nc3nc[nH]n23)c1 | . | . | 1 | 0 | .
CCn1ncc(/C=C2/SC(=S)NC2=O)c1C | -2 | 12 | -12 | 33* | -13
CCC1CCCN1Cn1cnc2c([nH]c3ccccc32)c1=O (stereo not given) | -2 | -8 | 1 | -1 | -12
COc1ccc(C(C)=O)cc1CC(=O)Nc1ccccc1-c1ccccc1 | -6 | -4 | 31* | -1 | 4
Cc1cc(O)c(C(=O)c2cnc3c(c2)COc2ccccc2-3)cc1Cl | . | . | -3 | 0 | .
Cc1cccc(C)c1NC(=O)C1CCCN1S(=O)(=O)c1ccc(-c2ccc(=O)[nH]n2)s1 (stereo not given) | -3 | -4 | 2 | 1 | 1
CC(C)N1CCN(Cc2ccccc2-c2ccco2)CC1CCO (stereo not given) | -1 | -12 | 5 | -2 | -1
CCC(CC)C(=O)Nc1ccc2nc(SCC(=O)N3c4ccccc4CC3C)sc2c1 (stereo not given) | . | . | 7 | 3 | .
Cc1cc(C)c(CSc2nnc(C)n3c2cc2occc23)c(C)c1 | . | . | 1 | 0 | .
COc1ccc(S(=O)(=O)NCC2CCCN(C(=O)c3ccco3)C2)cc1 (stereo not given) | -7 | 32* | -8 | -1 | -14
CC(=O)N1CCC2(CC1)OC(=O)C(C)=C2C(=O)NCc1ccc(Cl)cc1 | . | . | -12 | 1 | .
O=C(NC1CCN(Cc2ccccc2)CC1)c1ccccc1OCc1ccccc1Cl | -1 | 84* | -33 | 0 | -22
COC(=O)c1ccc(CN2CCCC(C(=O)c3cc(F)ccc3OC)C2)cc1 (stereo not given) | -1 | 17 | -22 | 1 | -3
CC(C)c1ccc(NC(=O)CCS(=O)(=O)c2ccc3c(c2)CC(=O)N3C)cc1 | . | . | -2 | 0 | .
COc1ccc(-c2cc3nc(C)c(CCC(=O)Nc4ccc(F)cc4F)c(C)n3n2)c(OC)c1 | . | . | -6 | 0 | .
Cc1ccc(C)c(Cn2c3ccccc3c3cnn(CC(=O)NCCC4=CCCCC4)c(=O)c32)c1 | . | . | 11 | -1 | .
COc1ccc2[nH]c(C(=O)Nc3ccc(C)c(F)c3)cc2c1 | -1 | -15 | 12 | -1 | -3
SMILES | D2 ag-1 | D2 antag | D2 PAM-1 | D2 ag-2 | D2 PAM-2
Cc1ccccc1CSc1nnnn1-c1ccc(C(N)=O)cc1 | 0 | 11 | -2 | -1 | -2
OC(CCCN1CCCCC1)(c1ccccc1)c1ccccc1 | -6 | 80* | -28 | 1 | -25
CC(C)c1ccc(C2N3CC4(C)CN2CC(c2ccccc2)(C3)C4=O)cc1 (stereo not given) | . | . | 12 | 5 | .
O=C(Nc1ccc2nc(SCC(=O)N3CCCC3)sc2c1)c1ccccc1F | . | . | -16 | -2 | .
COc1ccc(OC)c(C2C3CN(C(C)C)CC=C3C(C#N)=C(N)C2(C#N)C#N)c1 (stereo not given) | -6 | -7 | -15 | 4 | -49
COc1ccc(C2C(=O)N(C3CCCCC3)CC(=O)N2CCc2ccc(OC)c(OC)c2)cc1 (stereo not given) | . | . | 0 | 1 | .
C[C@@H]1NC(=O)c2cc([N+](=O)[O-])cc(I)c2OCC[C@@H](C(N)=O)NC(=O)[C@H](CCCCN)NC1=O | -1 | -1 | 6 | 0 | -7
CCOC(=O)c1c(C=O)c2sc(C)cc2n1C | -1 | 43* | 8 | 0 | -6
Cc1c(Cl)c(C(F)(F)F)nn1CC(=O)NCc1ccco1 | 0 | 40* | . | 2 | -8
Cc1cccc(NCc2ccc(N(C)C)cc2)n1 | 1 | -16 | 33* | 0 | -6
Cc1ccc(/C=C/C(=O)c2ccc([N+](=O)[O-])o2)cc1 | 10 | 1 | 7 | 1 | 54*
CC(=O)Nc1ccc(NC(=O)C2(c3cccs3)CCOCC2)cc1 | . | . | 2 | 0 | .
CCc1cc2c(cc3c(=O)n(CCCC(=O)NCc4cccc(Br)c4)ncn32)s1 | . | . | 5 | 0 | .
COc1ccc(OC)c(NC(=O)c2cc(-c3ccc(C)cc3O)n[nH]2)c1 | -4 | 32* | -1 | -1 | 13
Cc1cc(C)nc(N2CCCC(C(=O)Nc3nnc(C(C)(C)C)s3)C2)n1 (stereo not given) | 2 | 48* | 3 | -2 | -11
Cc1ccc(S(=O)(=O)NCCc2nnc(SCc3cccnc3)n2C)cc1 | -1 | 11 | 33* | 0 | -6
CC(C)Cc1nnc(NS(=O)(=O)Cc2ccccc2)s1 | 0 | 32* | 6 | 0 | 0
Clc1ccccc1CSc1nc2ccncc2[nH]1 | 1 | 32* | -2 | -1 | -1
CCOc1cccc(OCCCCN2CCCCC2)c1 | -2 | -10 | -18 | 1 | -33
COc1cccc(CNC(=O)CSc2nc(=O)[nH]c3c2CCC3)c1 | . | . | -5 | 0 | .
CC(C)COc1ccccc1C(=O)NC(CO)C(=O)O (stereo not given) | -2 | 43* | 7 | -1 | -6
Cc1cc(NC(=O)c2cc(-c3ccco3)on2)nn1Cc1ccc(Cl)cc1 | 0 | -4 | -19 | 32* | -7

Source: PubChem BioAssay
